Data reported in the supplement of paper PMC3334620.
Whole data set: some 33,000 sequences, median “E-score (-0.5 to 0.5)” near -0.053, cut for the highest 2% near 0.37. The entries come from a sample that favours the highest values as a whole.

target: Hap1 (UniProt P0CE41); experiment: PBM E-score (8-mer binding enrichment) (E-score (-0.5 to 0.5)); higher = stronger / more preferred TF binding; details: protein concentration: 200 nM; construct: GST-DNA-binding domain
Experimental: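 Universal 'all 10-mer' protein binding microarrays (Agilent AMADID 015681) probed with GST-tagged S. cerevisiae TFs (full-length or DBD) made by in vitro transcription/translation (PURExpress), about 100-200 nM. Bound TF was detected with fluorescent anti-GST. Each ungapped 8-mer (which stands for itself and its reverse complement) is scored by the PBM enrichment score (E-score), a modified Wilcoxon-Mann-Whitney statistic from -0.5 to +0.5, computed with the Universal PBM Analysis Suite. Scale: above 0.35 generally sequence-specific binding.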

Sequence of UniProt P0CE41 (P0CE41 whole entry, the tested form may be a part): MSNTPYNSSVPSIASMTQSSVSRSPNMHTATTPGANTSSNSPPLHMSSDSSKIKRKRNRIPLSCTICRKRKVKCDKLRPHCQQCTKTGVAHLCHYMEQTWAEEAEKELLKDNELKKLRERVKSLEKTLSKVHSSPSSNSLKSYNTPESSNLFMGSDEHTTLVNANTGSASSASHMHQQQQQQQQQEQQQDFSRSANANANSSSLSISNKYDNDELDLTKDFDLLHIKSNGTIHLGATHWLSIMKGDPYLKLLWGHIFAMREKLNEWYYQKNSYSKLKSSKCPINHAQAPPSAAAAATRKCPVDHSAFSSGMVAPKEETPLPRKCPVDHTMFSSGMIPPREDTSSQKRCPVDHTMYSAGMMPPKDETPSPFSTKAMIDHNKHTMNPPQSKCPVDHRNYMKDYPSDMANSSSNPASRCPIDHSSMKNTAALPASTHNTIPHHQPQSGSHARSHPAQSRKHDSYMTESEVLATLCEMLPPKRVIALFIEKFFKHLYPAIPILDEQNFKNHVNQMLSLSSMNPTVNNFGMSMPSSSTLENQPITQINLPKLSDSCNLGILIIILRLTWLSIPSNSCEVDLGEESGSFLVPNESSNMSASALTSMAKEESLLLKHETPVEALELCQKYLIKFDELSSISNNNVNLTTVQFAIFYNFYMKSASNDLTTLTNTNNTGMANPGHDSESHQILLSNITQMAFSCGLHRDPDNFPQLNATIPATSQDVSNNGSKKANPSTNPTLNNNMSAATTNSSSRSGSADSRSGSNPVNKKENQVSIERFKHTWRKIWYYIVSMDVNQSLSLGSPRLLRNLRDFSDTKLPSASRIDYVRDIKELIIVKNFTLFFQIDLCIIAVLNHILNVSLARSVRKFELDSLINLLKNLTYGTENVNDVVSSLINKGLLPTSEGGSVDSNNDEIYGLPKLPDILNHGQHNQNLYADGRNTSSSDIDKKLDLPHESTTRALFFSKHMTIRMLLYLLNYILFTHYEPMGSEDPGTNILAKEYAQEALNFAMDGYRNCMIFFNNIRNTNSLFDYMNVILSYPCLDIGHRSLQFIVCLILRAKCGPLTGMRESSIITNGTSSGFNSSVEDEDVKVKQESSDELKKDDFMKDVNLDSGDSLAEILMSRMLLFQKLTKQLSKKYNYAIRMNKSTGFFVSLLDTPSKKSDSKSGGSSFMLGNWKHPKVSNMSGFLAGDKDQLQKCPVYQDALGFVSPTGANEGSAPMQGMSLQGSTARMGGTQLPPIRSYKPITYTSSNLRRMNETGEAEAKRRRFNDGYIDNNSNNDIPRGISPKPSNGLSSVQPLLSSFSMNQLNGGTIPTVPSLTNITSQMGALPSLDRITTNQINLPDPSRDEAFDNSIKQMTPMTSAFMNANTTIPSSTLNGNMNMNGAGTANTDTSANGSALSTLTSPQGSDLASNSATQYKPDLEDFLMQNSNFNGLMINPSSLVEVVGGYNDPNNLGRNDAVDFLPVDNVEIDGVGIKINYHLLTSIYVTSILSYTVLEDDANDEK

Sequence | PBM E-score
AGCGTAGA | -0.0389
ATGACCGA | 0.378
AGAGGAAT | -0.205
CAAGTCCA | -0.222
CGACCAAC | -0.0313
GATATCGC | 0.304
ACCGGCCG | 0.439
CGGCGGAC | 0.38
CTCCTCCA | -0.216
AGTTCCTG | -0.178
CCTAGGGA | -0.112
CCGCTGCA | -0.0239
GAGCCGGC | 0.339
AACGGCCA | 0.183
AGTCCGAT | 0.432
GGCCGATA | 0.457
CAACGGGC | 0.153
ATTTACCA | 0.0182
CCGCCGAA | 0.38
AGTTACTA | -0.128
GGGACCTA | 0.116
CCTTCGGC | 0.27
ACGAAAAC | 0.124
ACCCGAAA | 0.31
TAGCCGGA | 0.407
CGATATCG | 0.388

Sequence | PBM E-score
GGAGTATA | 0.206
ACCGTAAA | 0.0865
ATTTTGAC | -0.0308
AGAACATG | -0.0473
CGAGTACG | 0.0449
ATCTCCAG | 0.0473
ACCCGGGG | 0.306
ACCCGGTG | 0.249
CCAGCACG | -0.13
AACTCGGA | 0.345
AGCTCGGC | 0.354
AAGCCGGT | 0.332
CACCGAAA | 0.261
CTTCGGGC | 0.208
GCCGGCAA | 0.373
AGGTCCGA | 0.404
TGATTTAA | 0.0921
AGCTTTGA | -0.0822
CTCGTAGC | -0.117
ACGATCCG | 0.302
GAAACCGA | 0.274
GATCCGGC | 0.375
CACTGGAA | -0.275
AACCCGAT | 0.375
AATCAAAG | -0.129
CATCTCCC | 0.104

Sequence | PBM E-score
AACGGTCA | 0.246
CACCGAAG | 0.245
CCGATAAA | 0.461
GTCCGAAC | 0.426
GTCGAATA | -0.0336
AGTTGCGG | 0.153
ACACTAGA | -0.095
GCCGGGCA | 0.301
GACGGGCC | 0.142
CCCGAGCG | 0.354
ATACGGTG | 0.0257
GGACCCTA | -0.0296
CCGGTAAG | 0.391
TGCCGTAA | 0.0155
CATCGAGG | -0.23
AGGGTATA | 0.254
ACGAGCGC | -0.00987
GCGGCCGA | 0.335
GCCGCTTA | 0.073
ATAAATCC | 0.325
CCGGTCCG | 0.42
GTCGAAAA | -0.0295
GTCCGTGA | 0.303
CTGGCTTC | -0.194
ATTTTTGA | -0.132
ACTCCGCG | 0.371

Sequence | PBM E-score
ATACCCGA | 0.398
AGCCCGGG | 0.36
CTATCTCC | 0.358
ATCCGTCA | 0.212
TGGAGAAA | -0.0481
GTTTCTAA | 0.105
CACTCCGC | 0.156
ACTAGTCA | -0.241
CGGAGCTC | 0.313
CGGACCCA | 0.346
AATATCGA | 0.0281
AACAAATC | -0.00416
GGGCTACA | -0.0843
AGGCCGAT | 0.327
AGCCCGAA | 0.3
AAGTCCCT | -0.278
CCGCGGAC | 0.383
GGCCGTAA | 0.377
AGCCGATA | 0.427
GCGTTGCA | 0.0308
CATAGAAG | -0.0619
AGTTCCGG | 0.394
GCGAGCAC | -0.187
ATCGGGTA | 0.283
GGCGGAGA | 0.36
ATTATCCC | 0.0666

Sequence | PBM E-score
GACCGGTA | 0.243
AGCCCCCG | 0.185
AGGTTGTA | -0.112
AGAGGGCA | -0.162
CTAACCCC | 0.235
TAAGAATA | -0.141
ACGCCGTA | 0.0761
CAATCCGA | 0.241
TCGTACCA | -0.114
CTCCGGGA | 0.392
ACCCTGGC | -0.146
AGTCCGAG | 0.428
ACGCACCT | -0.185
ACTATCGA | -0.0147
CCGAAAGC | 0.369
AAATCCCA | -0.0185
CCGGCAAG | 0.269
ACGCCAAA | -0.08
TATCCGAA | 0.364
GAGACCGC | 0.0393
CGGACGTC | 0.258
ACCGTCCC | 0.141
CTATAGGC | -0.0955
CCCGGGTA | 0.315
ATCGCCGC | 0.286
TGCTCAAA | -0.145

Sequence | PBM E-score
CGGATCCG | 0.401
AAAGCCTG | -0.184
GCGGACCA | 0.31
CCGGAAAG | 0.307
AGGAACTA | -0.0416
AGGCATTA | -0.08
AGGACTTA | 0.18
AGCTCCGG | 0.43
GGACGGAC | 0.358
GAAGACTA | -0.0051
CCGCCGAG | 0.352
CGGCTTTA | 0.464
CGCCGAAA | 0.359
CCCCGGCG | 0.309
GACAATGA | -0.102
CTATCGAG | -0.0625
CCCGGACG | 0.388
ATTCTCCG | 0.394
CCCGATCC | 0.31
ATTCCGCA | 0.196
GATCGGAA | 0.325
AGGGAATG | -0.197
CGTCCAAA | 0.0813
GGTTCCAA | 0.14
CCCACCGC | 0.153
CGCAGTCA | -0.0499

Sequence | PBM E-score
CGATCGGA | 0.354
ATCCGGCG | 0.355
GTGTCCCA | 0.0086
ATTTCCCA | -0.131
AAAACCGA | 0.396
CGTGTTTA | 0.038
AACGCCGG | 0.397
AACACCTG | -0.0827
ATGGTTTG | 0.0601
ACGCACCG | 0.00605
CCGTTATC | 0.385
ATACCCTG | -0.0146
AATTGCAC | -0.191
CGGACCGA | 0.423
AAATCCGG | 0.475
ATAACGGG | 0.228
CGATTTTC | 0.147
GCCCGATA | 0.423
CCCGCCGA | 0.323
CGGGACGA | 0.0655
